Rows were chosen to be rich in hits. Some 4.1% of all compounds tested hit in one or more screens of this group.
Jurkat NFkB inh – lowers PMA/ionomycin-induced NF-kB signal in Jurkat cells; PMA/ionomycin-induced NF-kB luciferase reporter, luminescence; 330,000 tested, 0.53% active; inhibition, % at 4 µM; AID 435003; in the data active = inhibition above about 50%
Gli-Sufu block – blocks Gli-Sufu signaling in a luciferase reporter. Sufu-KO-LIGHT fibroblasts, Gli luciferase reporter luminescence. 340,000 tested, 0.74% active. inhibition, % at 5 µM;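 active = inhibition above about 55%, limit read from the data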;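 also: 0% = DMSO-treated cells and 100% = wells with medium but no cells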
697 NFkB inh – lowers PMA/ionomycin-induced NF-kB signal in 697 B cells; 697 B-cell NF-kB luciferase reporter, 16 h; inhibition, % at 4 µM; 330,000 tested, 0.33% active; AID 435022; in the data active = inhibition above about 35%
KLF5 inhibitor – inhibitors of KLF5 expression. 290,000 tested, 0.23% active. inhibition, % at 5 µM. DLD-1 KLF5 promoter-luciferase reporter, luminescence. AID 1700;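 active = inhibition above a per-plate limit of that plate's mean compound inhibition plus 3 SD, cut at about 60% in these data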;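 also: 0% = DMSO wells and 100% = LY294002 at 200 µM; higher means less KLF5 promoter-driven luciferase light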
Mdm2-MdmX inh – human Mdm2/MdmX binding inhibition; O15151+Q00987; SaOS-2 split-luciferase Mdm2/MdmX complementation, luminescence; inhibition, % at 8 µM; 330,000 tested, 3% active; AID 485346;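 active = inhibition of at least 50% at 8 µM in the primary screen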
aSyn 5UTR inh – 5' untranslated region of α-synuclein, MLPCN primary screen | 300,000 tested, 0.82% active | AID 1813 | inhibition, % (tested at 7.5 µM) | alpha-synuclein 5'UTR reporter, inhibitor activity; in the data active = inhibition above about 60%;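 also: H4 neuroglioblastoma cells stably carrying SNCA 5'UTR luciferase fusion; 0% = DMSO wells and 100% = positive control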
Gli-Sufu confirm – confirmation of Gli-SUFU pathway antagonists; AID 602428; Sufu-KO-LIGHT cells, Gli luciferase reporter, luminescence; shares compounds with Gli-Sufu block; inhibition, % at 5 µM; 2,500 tested, 40% active;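 active = mean inhibition at 5 µM reaching about 45%, limit read from the data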;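 also: plate controls were DMSO-treated cells for no effect and wells lacking cells for full effect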
SufuKO cytotox – cytotoxicity counter-screen for Gli-SUFU antagonists; 2,500 tested, 32% active; Sufu-KO-LIGHT cells cytotoxicity, ATP luminescence; shares compounds with Gli-Sufu block; cytotoxicity, % at 5 µM;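 active = mean cytotoxicity at 5 µM above about 25%, limit read from the data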;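 also: cells exposed to compound overnight for roughly 16 to 18 hours; plate controls were DMSO wells with cells for no effect and medium without cells for full effect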
Wnt3a cs – counter-screen for Gli-SUFU antagonists: Wnt3a reporter inhibition | AID 651995 | inhibition, % at 6.25 µM | Wnt-LIGHT cells, Wnt3a-driven luciferase reporter, luminescence | shares compounds with Gli-Sufu block | 2,500 tested, 20% active;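 active = mean inhibition above about 25%, limit read from the data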
The depositor's hits bear a star; / = not tested or not shown.

SMILES	Jurkat NFkB inh	Gli-Sufu block	697 NFkB inh	KLF5 inhibitor	Mdm2-MdmX inh	aSyn 5UTR inh	Gli-Sufu confirm	SufuKO cytotox	Wnt3a cs
C=CC(=O)OCCO	/	0	/	/	/	/	/	/	/
COc1ccc2c(c1)C(NC(C)=O)CCc1cc(OC)c(OC)c(OC)c1-2 (stereo not given)	/	50	/	/	/	/	50*	64*	3
CN1C(=O)C(=Cc2ccccc2Oc2ccc(Cl)cc2)C(=O)N(C)C1=O	1	52	11	4	19	3	27	5	10
O=C(NC(=O)N1CCC2(CC1)OCCO2)c1ccc(Cl)cc1	0	65*	14	-14	-7	4	18	22	-7
COc1ccc2c3c1O[C@H]1C(=O)CC[C@H]4[C@@H](C2)N(C)CC[C@]314	-7	-1	30	/	0	/	/	/	/
N#Cc1cn(C2OC(CO)C(O)C2O)c2ncnc(N)c12 (stereo not given)	/	81*	/	/	/	/	98*	97*	-53
O=C(O)CCn1cc(C=C2C(=O)NC(=O)NC2=O)c(-c2cc3ccccc3oc2=O)n1	-10	6	3	-3	12	-4	/	/	/
CC1CCOC(=O)C=CC=CC(=O)OC2CC3OC4C5OC5(C)C(O)CC4(COC(=O)C1O)C2(C)C31CO1 (stereo not given)	/	91*	/	/	/	/	93*	77*	103*
C#CCNc1ccncc1S(=O)(=O)NC(=O)NC(C)C	-22	57*	-3	28	11	1	11	-6	5
CN1C(=O)C(=Cc2ccccc2OCc2ccc(Cl)cc2)C(=O)N(C)C1=O	-21	-13	-31	-75	-16	-27	/	/	/
COC(=O)C1C2c3ccccc3C(c3ccccc32)C1C(=O)OC (stereo not given)	-1	0	13	-26	24	12	/	/	/
O=C1CC2OCC=C3CN4CCC56c7cc([N+](=O)[O-])ccc7N1C5C2C3CC46 (stereo not given)	-4	12	-12	-13	21	-19	/	/	/
COc1cc(C2c3cc4c(c(O)c3CC3COC(=O)C32)OCO4)cc(OC)c1OC (stereo not given)	/	62*	/	/	/	/	57*	64*	-16
C=C1C(=O)O[C@H]2[C@H]1[C@H](OC(=O)CC(=O)O[C@@H]1C[C@@H](C)[C@@H]3C=CC(=O)[C@@]3(C)[C@H]3OC(=O)C(=C)[C@H]13)C[C@@H](C)[C@H]1C=CC(=O)[C@]12C	19	52	-76	/	49	11	45	35*	-4
CNP1(NC)=NC(C(F)(F)F)=NC(C(F)(F)F)=N1	-43	56*	-22	-5	-2	0	11	6	-6
COC1=C[C@@H]2C3=C([C@@H]2C1=O)[C@@H](NC(C)=O)CCc1cc(OC)c(OC)c(OC)c13	9	-7	16	/	-10	/	/	/	/
COC1/C=C/C=C(\C)Cc2cc(O)c(Cl)c(c2)N(C)C(=O)CC(OC(=O)C(C)C)C2(C)OC2C(C)C2CC1(O)NC(=O)O2 (stereo not given)	/	54	/	/	/	/	61*	58*	-5
Cc1ccc(-n2cc(CNC(C)Cc3cnccn3)c(-c3cccc(C)c3)n2)cc1 (stereo not given)	-9	6	-10	-2	33	35	/	/	/
CCOc1ccc(N=C2SCCCN2C)cc1	-2	2	-14	-6	4	-11	/	/	/
COc1ccc(CC2C(=O)NC(C)C(=O)N(C)C3C(=O)N(C)C(Cc4ccc(O)c(c4)Oc4ccc(cc4)C3O)C(=O)NC(C)C(=O)NC(C)C(=O)N2C)cc1 (stereo not given)	/	93*	/	/	/	/	96*	87*	105*

Assay outcomes deposited in PubChem BioAssay by several laboratories.
